Nrf2 block = Nrf2 qHTS screen for inhibitors. A549 ARE-Fluc reporter, luciferase luminescence, 18-24 h. AID 504444, 2011. Potency, µM (highest dose often 46 µM), most hits filed as inhibitors. 360,000 compounds, 2.1% hits; also: nearly all actives have a fitted effect of over 60% in size
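Nrf2 activity is the BugLite luminescence, read 15 min after reagent at room temperature, following CellTiter-Fluor cytotoxicity readout (30 min, 37C). Compound titrations were applied for 18-24 h to 5000 A549 ARE_Fluc cells/well in 5% FBS OPTI-MEM.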
ATXN2 expr inh = Primary qHTS for Inhibitors of ATXN expression; HEK-293 ATXN2-luciferase reporter, luminescence, 24 h; Potency, µM (titrated, usually from 57 µM), most hits filed as inhibitors; 360,000 compounds, 0.72% hits; AID 1745845, 2022; also: nearly all actives have a fitted effect of over 55% in size
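qHTS (up to 57 uM final) was run with 24 h compound exposure of reporter cells at 37 °C. Each well was multiplexed: SteadyGlo luminescence measured ATXN2-luciferase expression after a fluorogenic Gly-Phe-AFC viability readout (25 uM final).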
S2 tox = Viability Counterscreen for Primary qHTS for Inhibitors of ATXN expression; S2 cells (HEK-293 line with an ATXN2-luciferase reporter) viability, CellTiter-Fluor protease fluorescence, 24 h; Potency, µM (series often up to 56.7 µM), most hits filed as cytotoxic; 400,000 compounds, 0.49% hits; AID 651635, 2014; also: nearly all actives have a fitted effect of over 40% in size
A549 viability = Nrf2 qHTS screen for inhibitors: counterscreen for cytotoxicity. A549 ARE-Fluc cells, CellTiter-Fluor viability, 18-24 h. Potency, µM (highest dose often 46 µM), usual class: inhibitors. 390,000 compounds, 0.16% hits. AID 504648, 2011
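A549 ARE_Fluc cells in 5% FBS OPTI-MEM were exposed to compounds in concentration-response for 18-24 h at 37 deg C. Viability was read by CellTiter-Fluor fluorescence (Ex 405/Em 525) after 30 min, before the luciferase read.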
HepG2 viability = qHTS for Inhibitors of TGF-b: Cytotox Counterscreen; 410,000 compounds, 0.76% hits; HepG2 CAGA-GFP viability, ATP luminescence, 18 h; Potency, µM (top dose mostly 46.1 µM), hits mostly cytotoxic
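HepG2 CAGA-GFP cells (1000/well, DMEM with 1% FBS) received compound, then TGF-beta at 500 pg/mL final, and were incubated 18 hours at 37 degrees C. Viability was read by CellTiter-Glo luminescence. Media-only wells were set as complete cell-killing and DMSO as no toxicity.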
TGFb inhibitor = qHTS for Inhibitors of TGF-b. Potency, µM (titrated, usually from 46.1 µM), most hits filed as inhibitors. 410,000 compounds, 1.2% hits. HepG2 CAGA-GFP TGF-b/SMAD3 reporter, GFP fluorescence, 18 h; TGF-beta stimulated, 500 pg/mL final. AID 588855, 2011; also: nearly all actives have a fitted effect of over 65% in size
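Using HEPG2 CAGA-GFP reporter cells at 1000 cells/well, we pinned test compounds, stimulated with recombinant TGF-beta (500 pg/mL final) and measured total well GFP after 18 h.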
Hits are given with their value; n = inactive; u = inconclusive; x = no result given; ! = a repeat was not active; [ ] = another dose, or the depositor's remark. This is a sample that favours compounds with a hit; in the whole collection about 3.8% have one here. Calls follow the shape of the dose curve; as a rule, active = well fitted curve in the direction sought with a large enough effect; inconclusive = small, poorly fitted or top-dose-only effect, or another doubt; inactive = no such curve, though single readings can be large; an effect the other way counts as inactive or inconclusive.

SMILES	Nrf2 block	ATXN2 expr inh	S2 tox	A549 viability	HepG2 viability	TGFb inhibitor
CC(C)[C@H]1COCCS(=O)(=O)N1Cc1cccc([N+](=O)[O-])c1	x	x	x	x	n	n
Cc1ccc(NC(=O)Nc2ccc3c(c2)C(=O)OC3)cc1Cl	n	x	n	n	n	n
C=CCn1c(SCc2ccc(C#N)cc2)nnc1-c1ccc(C)cc1	20.6µM	n	n	n	n	n
Cc1cc2nc3ccc(=[N+](C)C)cc-3sc2cc1N	u	7.1µM	13µM	n	8.9µM	u
N/C(=N\N=C/c1ccc(F)cc1)N/N=C\c1ccc(F)cc1	n	x	u	n	n	u
COCCn1c(-c2ccc(Br)cc2)csc1=Nc1cccnc1	18.4µM	n	n	n	n	u
O=S(=O)(NCc1ccc2c(c1)OCO2)c1ccc2c(c1)oc1ccccc12	21µM	n	n	n	n	n
COc1ccc(Br)cc1CN(C)C(=O)CNC(=O)c1ccc2ccccc2c1	18.4µM	n	n	u	n	n
Cc1cccc(CN2CCC(C(=O)Nc3ccc(Oc4cccnc4)cc3)CC2)c1	n	n	n	n	11.2µM	u
O=C(O)C[C@@H](CNC(=O)COc1ccc2ccc(=O)oc2c1)c1ccc(Cl)cc1	n	n	n	n	n	n
NC(=O)COC(=O)CCCSc1nc2ccccc2s1	u	n	n	n	n	n
Clc1ccc(-c2nnc(CSc3nnc(-c4cccs4)n3Cc3ccccc3)o2)cc1	21µM	x	u	n	n	u
O=C1C=C(c2ccc(C(=O)O)cc2)C[C@@H](c2ccc(F)cc2)C1	n	n	n	n	n	n
Cc1cccc(N=NC(=S)NNc2cccc(C)c2)c1	u	n	u	n	n	n
O=C(c1ccccc1)C(CN1CCCCC1)c1ccccc1 (stereo not drawn)	u	20µM	32µM	n	n	u
CCC(=O)c1ccc2c(c1)N(CCCN(C)C)c1ccccc1S2	n	u	u	n	16µM	u
CC(C)C1C(=O)Nc2ccc(S(=O)(=O)NCCc3ccc(Cl)cc3)cc21 (stereo not drawn)	u	u	n	n	n	u
Cc1ccc(-c2cc(C(=O)N3N=C(C(F)F)CC3(O)C(F)F)c3ccccc3n2)cc1C (stereo not drawn)	u	u	18µM	n[1.84 µM]	20µM	u
CCOC(=O)COc1ccccc1/C=C\[N+](=O)[O-]	u	u	x	u	8.91µM	5.62µM
C=C1CCN(C(CC(C)C)C(=O)NCc2ccc(Cl)cc2)S(=O)(=O)c2ccccc21 (stereo not drawn)	n	x	x	n	n	u
CC(C)C(=O)Nc1cccc(COc2ccccc2CN(Cc2ccccc2)C(=O)OC(C)(C)C)c1	u	n	n	n	n	n
CCC1CN(C(=O)NCc2ccc(C)cc2)c2cc(C)ccc2O1 (stereo not drawn)	21µM!	n	n	u	n	u
O=C(NCCNc1ccnc2cc(Cl)ccc12)c1ccccc1F	18µM	x	u	n	n	n
CCCN1C(=O)C(O)(CC(=O)c2ccc(C(C)C)cc2)c2ccccc21 (stereo not drawn)	n	x	x	n	n	x
O=C(O)c1cccc(-c2nnn(Cc3ccccc3Cl)n2)c1	u	11.2µM	n	n	n	n
SMILES	Nrf2 block	ATXN2 expr inh	S2 tox	A549 viability	HepG2 viability	TGFb inhibitor
CCOc1ccccc1NC(=O)CCc1nnc2ccc(N3CCC4(CC3)OCCO4)nn12	n	n	n	n	n	n
C[C@@H]1C(c2cccc(Cl)c2)=NN(c2ccccc2)[C@H]1C(=O)N1CCOC1=O	u	n	x	n	n	20µM
COc1ccccc1N1CCN(C(=O)c2nn(-c3ccc(C)cc3)c(=O)n(C)c2=O)CC1	x	n	n	n	n	n
COc1ccc(-c2nnc(SCC(=O)Nc3cc(OC)ccc3OC)nc2-c2ccc(OC)cc2)cc1	x	x	x	n	n	10µM
Cc1nn(Cc2ccccc2)c(Cl)c1/C=N/NC(=O)c1cccnc1	u	x	x	u	n	n
O=C(CN1CCN(c2ccccc2O)CC1)Nc1ccc2c(c1)CCC2	n	n[11.3 µM]	n	n	n	n
COc1ccc(C(=O)Nc2nc3ccccc3s2)c(OC)c1	7.3µM	0.79µM	n	n	18µM	n
